Pf Dd2 inh: inhibitors of Plasmodium falciparum Dd2 growth. P. falciparum Dd2 growth, SYBR Green, 72 h. Potency, µM (doses to about 28.9 µM), without a hit: at the top dose activity, negative = inhibition, actives largely listed as inhibitors. 120,000 tested, 4.3% active. AID 1347417; active means well fitted inhibition curve with a large enough effect;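 further: plate controls were DMSO vehicle for no effect and reference drug for full effect; nearly all actives have a fitted effect of over 65% in size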
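Readout: SYBR Green fluorescence, 485 nm excitation, 535 nm emission, after ~16 h lysis at 37C. Before that, Dd2-infected red cells (2.5% hematocrit) grew 72 h with compound, 29 uM top final concentration.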
Starred values were filed as active, the others as inactive; i = inactive; [ ] = remark or other dose. Many of the other results were omitted from the sample, so hits are more common in it than they were. Potency means the concentration at half of the fitted maximal effect.

SMILES	Pf Dd2 inh
O=C(Nc1ccc2ncnc(N3CCCCC3)c2c1)c1ccc(F)cc1	i
CC(=O)Nc1ccc(C2(C(=O)NCc3ccc4c(c3)OCO4)CCC2)cc1	-3.6%
Cc1ccc(C)c(S(=O)(=O)c2nnn3c2nc(N2CCOCC2)c2ccccc23)c1	-26.8%
O=C1NCCCCCCN(C(=O)c2ccccn2)[C@H]2CCC[C@@H]12	8.5%
O=C(CCc1ccnc(N2CCCC2)c1)NCc1cccc(Cl)c1	4.47µM*
CC(C)CCC(=O)N1CCC(N2C(=O)CCC2C(=O)NC(C)C)CC1 (stereo not given)	3.6%
CC1=C[C@@H](CNCc2ccc(Cl)cc2)[C@H](C(C)C)C[C@H]1Cc1nnc(-c2cncn2C)o1	3.98µM*
O=c1n(-c2ccc(F)cc2F)nc2n1CCN(Cc1ccc(F)cc1)C2	i
O=C(NCc1cccc(C(F)(F)F)c1)C1CN(c2cccc(Cl)c2)C(=O)N1 (stereo not given)	i
CCCn1c(C)cnc1CC1CCN(C(=O)c2c(C)noc2C)CC1	-2.5%
COC[C@@H]1CN(C(=O)c2ccc3[nH]ccc3c2)C[C@H]1c1nc(C)no1	15.8%
O=C(CCCn1cnnn1)N[C@@H]1COCC[C@@H]1OCC1CCC1	-23.8%
COC(=O)c1ccc2nc(C[C@@H]3C[C@@H](C(C)C)[C@H](CNCc4ccccc4O)C=C3C)[nH]c2c1	-12.2%
O=C(NCCc1ccc(Cl)cc1)c1nc(-c2ccc(Cl)cc2Cl)c2cnccn12	4.47µM*
CCOC(=O)c1ccccc1NC(=O)C1CCN(c2ncnc3c2nc2n3CCCCC2)CC1	-7.3%
COc1ncccc1-c1cc(-c2ccc(=O)[nH]c2)c2cncn2c1	i
COc1ccc(C(=O)N(C)C2CCc3nnc(C)n3CC2)cc1F (stereo not given)	12.8%
CCc1ccc(N2CC(c3noc(-c4ccccc4F)n3)CC2=O)cc1 (stereo not given)	28.4%
O=C(c1ccc2c(c1)N(Cc1ccccc1F)C(=O)c1ccccc1S2=O)N1CCN(c2ccccc2)CC1 (stereo not given)	-2.0%
O=C(c1cccs1)N1CCCC1c1nc(C2CCOCC2)no1 (stereo not given)	-14.7%
CCCCCn1c(=O)[nH]c2cc(C(=O)N3CCN(c4ccccc4F)CC3)ccc2c1=O	-12.6%
CC(C)(C)C1CCc2nc(NC(=O)Cc3ccccc3)sc2C1 (stereo not given)	11.2µM*
COc1ccc(OCc2ccc(-c3nc(C#N)c(N4CCCCC4)o3)o2)cc1	9.3%
Cc1cnc(C2CC2)n1CCNC(=O)c1cncn1C	1.1%
COc1cccc(-c2ncc3c(n2)OCCN(Cc2ccccc2)C3=O)c1	i
SMILES	Pf Dd2 inh
O=C1C[C@@H]2CCN(C(=O)c3ccccc3)C[C@@H]2CCN1CCc1cnc[nH]1	6.3%[44.1 µM]
CCOC(=O)N1CCc2c(sc(NCc3cccs3)c2C(=O)Nc2ccc(OC)cc2OC)C1	-6.3%
O=C(Cc1ccc(F)cc1)NCc1nnc2cc(-c3nc(C4CC4)no3)ccn12	4.47µM*
O=C1CCN(S(=O)(=O)c2ccc3c(c2)OCCO3)CCCC(CO)CCN1 (stereo not given)	-1.1%
COc1ccc(NC(=O)Cn2c(N(C)Cc3ccccc3)nc(C)cc2=O)cc1	-25.4%
COCCNC(=O)C(=O)NCC(c1cccnc1)N1CCN(c2ccccc2OC)CC1 (stereo not given)	-13.5%
COc1ccc(-n2cc(C(=O)NCCc3ccc(C)cc3)c3ccccc3c2=O)cc1	i
O=[S+]([O-])(Nc1ccccc1)c1ccc2c(c1)OCCN(Cc1cscn1)C2	i
Cc1nc(-c2cccnc2)ncc1C(=O)N1CC[C@](C)(O)C(C)(C)C1	9.4%
CCOc1ccccc1C(=O)Nc1cccc(-c2nnc3n2CCCC3)c1	5.01µM*
CC(C)(C)c1ccc2c(c1)N(CC(=O)NCCCN1CCN(c3ccccc3F)CC1)C(=O)CO2	-0.4%
Cc1cccc(NC(=O)CC2Nc3cccc4cccc(c34)NC2=O)c1 (stereo not given)	20.8%
O=C1NCC(=O)N2CCN(C(=O)Nc3ccccc3Oc3ccccc3)CC12 (stereo not given)	-8.9%
CC(=O)Nc1ccc(CNC2(Cc3cc(-c4ccccn4)on3)COC2)cc1	-17.5%[44.1 µM]
CCCNC(=O)C1C(c2ccc(NC(=O)c3ccco3)cc2)OC(=O)N1Cc1ccccc1 (stereo not given)	i
CC(=O)N1Cc2ccccc2CC2(CCN(Cc3ccncc3)C2)C1 (stereo not given)	-7.8%
O=C(c1ccccc1F)N1C[C@@H](COCC2CC2)[C@H](c2ccccn2)C1	12.5%
COc1ccc(S(=O)(=O)NCC(c2ccc(N(C)C)cc2)N2CCOCC2)cc1 (stereo not given)	-15.7%
COCCN1C(=O)c2ccccc2C(C(=O)Nc2nc(C)c(C)s2)C12CCCCC2 (stereo not given)	3.55µM*
CC1CCN(c2nc3c(S(=O)(=O)c4ccccc4)nnn3c3ccc(Cl)cc23)CC1	1.12µM*
COCC1CN(S(=O)(=O)c2cc(Cl)ccc2OC)CC12CCNCC2 (stereo not given)	-25.2%
COc1cc(NC(=O)Cn2cccc2-c2nc(-c3ccc(F)cc3)no2)cc(OC)c1OC	40.8%
Cc1ccc(C2Cn3nnc(C(=O)N4CCC(C(=O)NCCc5cccs5)CC4)c3CO2)cc1 (stereo not given)	2.6%
Cc1c(C)n(Cc2ccccc2)c2ccc(C(=O)NCc3ccco3)cc12	7.08µM*
